hcDAF-12 act = H. contortus DAF-12 activation, primary screen | HEK293 hcDAF-12 lit1-tk-luc reporter, luminescence; 0% DMSO, 100% Δ7-dafachronic acid | 1.4% of 370,000 active | activation, % at 6.8 µM;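 active = activation above the mean of all tested compounds plus 3 SD, cut at about 5.5% in these data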;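 also: 100% = response to 3 µM Δ7-dafachronic acid high control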
DAX1 inh-1 = blocks DAX1 repression of SF-1 activated StAR promoter; HEK293T StAR-luciferase reporter, SF-1/DAX-1 repression relief; 1.1% of 370,000 active; inhibition, % at 6.8 µM;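 active = inhibition above the mean over all tested compounds plus 3 SD, cut at about 3.6% in these data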;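 also: 0% = DAX-1 cells with DMSO and 100% = cells lacking DAX-1 with DMSO; higher inhibition means more luminescence from relief of DAX-1 repression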
hgDAF12 agonist = agonists of H. glycines DAF-12 nuclear receptor; HEK293 GAL4-hgDAF12 UAS-luciferase reporter, agonist luminescence; normalized to butyrate control; 1.8% of 370,000 active; AID 687014; activation, % at 6.8 µM;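 active = activation above a cutoff set at the mean of all screened compounds plus 3 SD, cut at about 10% in these data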;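 also: 0% = DMSO wells and 100% = sodium butyrate wells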
ssDAF12 agonist = activators of S. stercoralis DAF-12 nuclear receptor; 1% of 370,000 active; HEK293 ssDAF-12/GRIP1 lit1-tk-luc reporter, luminescence; % of 3 µM dafachronic acid response; AID 652126; activation, % at 6.8 µM;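 active = activation above the mean over all tested compounds plus 3 SD, cut at about 0.9% in these data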;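 also: 0% = DMSO-only wells and 100% = 3 µM delta7-dafachronic acid wells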
PolyA inhibitor = blocks polyadenylation in yeast reporter cells. S. cerevisiae SKY197-pL101 polyadenylation reporter, beta-gal luminescence; efflux-impaired pdr1/pdr3 knockout yeast; score 100 = 6 SD above DMSO. activity score, % at 12 µM. 0.02% of 300,000 active;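 active = lowest replicate activity score at least 50, where 100 means six control SD above control mean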;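 also: yeast exposed to compound for 9 h at 30 °C; higher score means more reporter readthrough which indicates perturbed polyadenylation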
DAX1 inh-2 = NR0B1 (DAX1) inhibition; P51843; HEK293 Gal4-DAX1 luciferase reporter, luminescence; inhibition, % at 6.75 µM; 0.99% of 340,000 active; AID 504766;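 active = inhibition above the mean over all tested compounds plus 3 SD, cut at about 4.2% in these data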;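 also: 0% = DAX1-transfected cells with DMSO and 100% = empty-vector control cells with DMSO; inhibition shows as a rise in luminescence from relieved DAX1 repression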
Target sequence (P51843 207-470 limits assumed): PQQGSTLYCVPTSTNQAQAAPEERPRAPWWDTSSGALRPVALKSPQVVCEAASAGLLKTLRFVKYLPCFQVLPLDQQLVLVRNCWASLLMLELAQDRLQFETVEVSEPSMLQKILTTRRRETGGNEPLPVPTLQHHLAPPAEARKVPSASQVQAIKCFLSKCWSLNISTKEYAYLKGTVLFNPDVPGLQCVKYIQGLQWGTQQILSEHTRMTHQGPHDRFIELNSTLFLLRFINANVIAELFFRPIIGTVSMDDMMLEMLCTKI
LXR ag = counter-screen for hcDAF-12 agonists: agonists of human LXR-beta; shares compounds with hcDAF-12 act; HEK293 Gal4-LXR tk-luc reporter, luminescence, 24 h; normalized: DMSO 0%, positive control 100%; activation, % at 6.8 µM; 3,400 tested, under 10 active;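 active = mean percent activation of the reporter above a cutoff set as the average over tested compounds plus their standard deviation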
Target sequence (P55055 whole entry, looked up, the tested form may be a part): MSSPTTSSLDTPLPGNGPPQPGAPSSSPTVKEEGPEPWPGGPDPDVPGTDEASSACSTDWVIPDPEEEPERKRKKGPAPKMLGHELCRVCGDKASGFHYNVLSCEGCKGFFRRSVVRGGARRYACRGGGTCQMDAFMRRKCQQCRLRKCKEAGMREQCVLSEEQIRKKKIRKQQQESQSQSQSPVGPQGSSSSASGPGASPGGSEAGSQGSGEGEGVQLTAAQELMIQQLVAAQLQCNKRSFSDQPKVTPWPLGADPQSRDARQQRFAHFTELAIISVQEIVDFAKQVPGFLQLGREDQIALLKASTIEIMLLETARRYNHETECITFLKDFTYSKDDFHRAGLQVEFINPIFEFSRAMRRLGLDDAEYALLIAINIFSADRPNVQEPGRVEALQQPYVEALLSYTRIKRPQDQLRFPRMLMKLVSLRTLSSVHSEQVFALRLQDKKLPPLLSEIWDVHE
hcDAF12 ag = hcDAF-12 agonism, confirmation assay. shares compounds with hcDAF-12 act. HEK293 hcDAF-12 lit1-tk-luc reporter, luminescence; % of Δ7-dafachronic acid response. activation, % at 6.8 µM. 61% of 3,400 active;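 active = mean activation across triplicate tests above the threshold derived from the earlier primary screen, cut at about 5.5% in these data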;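 also: 0% = DMSO only wells and 100% = 3 µM Δ7-dafachronic acid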
hgDAF12 conf = confirmation of H. glycines DAF-12 agonists | shares compounds with hgDAF12 agonist | HEK293 GAL4-hgDAF12 luciferase reporter, agonist mode; percent of butyrate response | activation, % at 6.8 µM | 80% of 3,300 active;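 active = mean activation over triplicate wells above the hit cutoff derived from the earlier primary screen, cut at about 11% in these data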;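 also: 0% = DMSO low control and 100% = 2 mM sodium butyrate high control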
LXRb DAF12 ctr = LXR-beta agonism as DAF-12 counter-screen | AID 743051 | 3,300 tested, under 10 active | activation, % at 6.8 µM | shares compounds with hgDAF12 agonist | HEK293 Gal4-LXR luciferase reporter, 24 h;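 active = mean activation of the triplicate above a set limit carried over from the primary screen, none filed active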
An asterisk follows results filed as active; · = no result given; ! = not confirmed by another sample. An excerpt weighted towards active compounds, which were near 4.1% of everything screened.

SMILES	hcDAF-12 act	DAX1 inh-1	hgDAF12 agonist	ssDAF12 agonist	PolyA inhibitor	DAX1 inh-2	LXR ag	hcDAF12 ag	hgDAF12 conf	LXRb DAF12 ctr
Cc1[nH]c2ccccc2c1N=Nc1cccc(C(=O)O)c1	12.3*	4.2*	13.9*	2.9*	8.3	1.9	0.8	7.6*	19.1*	0.6
Cc1ccc(NC(=O)c2ccc3c(c2)C(=O)N(Cc2cccnc2)C3=O)c(C)c1	-1.0	0.1	0.4	-1.5	-1.7	0.2	·	·	·	·
O=C(Nc1cccc(Cl)c1)c1cnn2cccnc12	7.7*	3.5	17.1*	0.3	12.6	1.5	1.2	7.5*	13.7*	0.8
COC(=O)[C@]12C[C@H](CC(=O)NCc3cccs3)C(=O)N(Cc3cccc4ccccc34)C1=C[C@H](C1CCCC1)O[C@@H]2C	-1.6	-0.3	-1.3	-0.3	·	·	·	·	·	·
O=C(Nc1nccs1)c1ccc2ccccc2n1	18.3*	1.6	18.1*	3.6*	-3.7	1.4	1.6	15.8*	22.7*	1.0
Cc1cc(C(=O)Nc2ccc3ccccc3c2)oc1C	7.3*	2.8	19.0*	0.9	-1.7	2.0	1.4	6.9*	19.2*	1.0
Cc1ccc2[nH]c(C(=O)Nc3ccc(F)cc3)cc2c1	-0.6	-0.2	3.0	-1.3	-9.4	0.0	·	·	·	·
COc1ccccc1NCc1nc2ccccc2n1C	10.7*	·	15.7*	1.3*	·	·	0.8	8.7*	17.5*	0.7
O=C(Nc1ccc(-c2nc3ccccc3o2)cc1)C1CCCO1 (centres undefined)	9.7*	3.3	14.7*	1.1*	-33.4	-0.5	1.7	7.6*	21.2*	1.3
C[n+]1c2cc(N)ccc2cc2ccc(N)cc21	6.6*	-3.1	13.4*!	0.1	·	-0.6	1.0	10.8*	8.1	0.5
NC(COCc1ccccc1)c1csc(NC(=O)Nc2cccc(Cl)c2)n1 (centres undefined)	-0.8	-0.6	3.4	-1.1	·	·	·	·	·	·
Cc1ccc(S(=O)(=O)N2[C@H](CC(=O)c3ccc(F)cc3)OC[C@@H]2C)cc1	-1.0	-0.3	-2.1	-0.8	·	·	·	·	·	·
CNc1nc(-c2ccc3c(c2)CCN3C(=O)c2ccccc2F)c(C)s1	-0.9	-0.6	1.1	-0.9	-1.2	-2.0	·	·	·	·
c1ccc(CSc2nc3ccccc3[nH]2)cc1	8.6*	3.8*	22.0*	0.6	-14.9	3.2	1.1	7.4*	16.7*	0.7
O=C(NCc1ccccc1F)c1ccc2ccccc2n1	0.8	-0.2	0.9	-0.6	-11.1	0.8	·	·	·	·
O=C(Nc1ccccn1)c1ccc2ccccc2n1	19.1*	3.6	16.7*	3.7*	-31.0	1.2	2.2	21.8*	18.4*	0.9
Cc1cccc(Nc2nc(-c3ccc(F)cc3)cs2)n1	13.4*	2.9	15.8*	2.8*	-8.1	9.3*	1.6	9.6*	17.7*	0.9
S=C(Nc1ccccc1)Nc1nc2ccccc2n1CCOc1ccc(Br)cc1	-0.8	-0.3	-2.4	-1.1	11.1	0.5	·	·	·	·
CC(Cn1cncn1)C(=O)N1CCN(S(=O)(=O)c2ccccc2)CC1 (centres undefined)	-1.2	-0.3	-0.1	-0.9	4.4	0.7	·	·	·	·
COc1ccc(C(=O)Cn2c(=N)n(C)c3ccccc32)cc1	13.7*	2.8	17.5*	1.7*	4.3	4.5*	0.9	9.1*	19.4*	0.7
Clc1ccc(SCc2cc(-c3ccccc3)on2)cc1	0.3	-0.4	3.0	-1.3	-16.9	0.0	·	·	·	·
O=C(CCc1nnc(CCc2c[nH]c3ccccc23)o1)NC1CCC1	7.6*	1.5	15.7*	1.1*	-10.5	2.5	0.5	6.2*	12.5*	0.3
CCCCn1c(=N)n(CC(=O)c2ccc(OC)cc2)c2ccccc21	-0.1	-0.3	0.1	-1.4	-14.3	·	·	·	·	·
CC1=C(C(=O)N(C(C)C)C(C)C)CC(CC(=O)NC2CCCC2)C(=O)N1Cc1ccccc1 (centres undefined)	1.0	-0.7	1.9	-0.8	·	0.3	·	·	·	·
CSc1ccccc1-c1nnc(-c2ccc(C)cc2)o1	10.3*	3.4	14.5*	1.7*	-10.7	2.1	0.9	8.8*	15.0*	0.5
SMILES	hcDAF-12 act	DAX1 inh-1	hgDAF12 agonist	ssDAF12 agonist	PolyA inhibitor	DAX1 inh-2	LXR ag	hcDAF12 ag	hgDAF12 conf	LXRb DAF12 ctr
COc1ccc(-c2nc3c(Br)c(N)c(Br)cc3o2)cc1	·	·	·	·	·	1.0	·	·	·	·
C(=C\c1nc2ccccc2[nH]1)/c1ccccc1	7.2*	1.9	14.4*	0.7	-3.5	-4.1	1.7	8.1*	17.5*	0.8
COc1cccc(C(=O)Nc2nnc(SCC(=O)NC3CC3)s2)c1	0.9	0.3	0.1	-1.0	0.6	0.3	·	·	·	·
O=C(N/N=C/c1cccnc1)c1cc(-c2ccc(Br)cc2)nc2ccccc12	1.1	-3.6	4.0	-0.9	·	1.9	·	·	·	·
O=[N+]([O-])c1cccnc1N/N=C/c1ccccc1O	9.2*	3.8*	15.5*	0.0	-29.3	-0.7	1.0	4.0	10.2	0.5
COc1cccc(NC2SC(=O)N(c3ccccc3)C2=O)c1 (centres undefined)	7.1*	5.5*	13.8*	0.3	-4.5	1.3	0.5	3.1	10.9*	0.3
Cc1ccc(S(=O)(=O)N2CCCC2)cc1C(=O)NCCN1CCOCC1	0.4	0.0	1.4	-0.3	-4.8	0.5	·	·	·	·
CCOC(=O)c1c(C)oc2c1c(C(c1cccnc1)N1CCOCC1)c(O)c1ccccc12 (centres undefined)	10.4*	3.0	13.5*	2.6*	-4.6	4.9*	0.5	5.7*	7.9	0.4
Oc1ccc(-c2csc(Nc3ncccn3)n2)cc1	7.0*	3.1	18.2*	0.1	-5.6	0.7	1.6	8.4*	10.1	1.2
COc1ccc(NC(=O)c2cc3ccccc3cc2OC)cc1	12.5*	2.4	14.7*	3.2*	9.6	3.8	0.8	11.6*	16.9*	0.6
O=C(NCc1cccnc1)C1CC(c2ccccc2Cl)=NO1 (centres undefined)	0.3	0.5	4.9	-0.9	4.9	1.6	·	·	·	·
COC(=O)Cc1nnn2c1[C@@H](C)[C@@H](c1ccccc1Br)OC[C@@H]2c1ccccc1	-1.3	-0.6	0.0	-0.9	·	·	·	·	·	·
CCCCc1c(-c2ccccc2OC)ncn1Cc1c(Cl)cccc1Cl	-1.7	-0.8	-1.7	-1.3	·	·	·	·	·	·

Screening results as filed in PubChem BioAssay.
